Source: PubChem BioAssay AID651664 (NMMLSC, 2012)
Out of some 1,800 compounds screened, fewer than 10 were called active. The list is a sample of the results. Unmarked numbers belong to inactive results.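 How the source made its calls: active means inhibition of granule release above a set limit; inactive means the rest.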

Test: inhibitors of lytic granule exocytosis, flow cytometry, TALL-104 cells, validation set (AID 651664)
Details: TALL-104 LAMP-1 externalization, at 15.2 µM, hits give high values, stimulated with thapsigargin and PMA

| Compound | inhibition |
| --- | --- |
| N/C(=N\OC(=O)CCCN1C(=O)c2ccccc2C1=O)c1ccc(Br)cc1 | -3.6% |
| N/C(=N\OS(=O)(=O)c1ccccc1)c1ccncc1 | -2.3% |
| CC1CCN(S(=O)(=O)c2ccc(F)c(C(=O)O)c2)CC1 | 3.9% |
| C=C(C)CN1C(=O)C(O)(CC(=O)c2ccc3c(c2)OCCO3)c2ccccc21 (configuration not stated) | 1.5% |
| Clc1ccc(CON/C=N/c2ncnc3sccc23)cc1 | -1.5% |
| CC(C)(C)NC(=O)C1Cc2ccccc2CN1C(=O)Nc1cccc(Cl)c1 (configuration not stated) | 3.6% |
| CCC(C)NC(=O)Cn1cccc1C(=O)c1ccccc1 (configuration not stated) | -0.2% |
| C1=C(c2ccccc2)Nc2nnnn2C1c1cccs1 (configuration not stated) | 0.7% |
| Cc1csc(NC(=O)Cc2coc3cc(C)c(C(C)C)cc23)n1 | -2.3% |
| COC(=O)C1CCN(c2cc(=O)n(C3CCCCC3)c(=O)[nH]2)CC1 | 5.6% |
| O=C(NCc1ccc2c(c1)OCO2)c1cccc(F)c1 | 6.2% |
| CCC(CC)NC(=O)c1cc2c(C)nn(Cc3ccccc3Cl)c2s1 | -0.5% |
| Cc1cccc(/C(N)=N/OC(=O)CCCN2C(=O)c3ccccc3C2=O)c1 | 1.9% |
| CCc1nn(-c2ccccc2)c2c1-c1cc(OC)c(OC)cc1C1(N2)C(=O)Nc2ccccc21 (configuration not stated) | -0.7% |
| COc1ccc(C)cc1-n1nnnc1SCc1cn2ccsc2n1 | -3.3% |
| CCc1ccc(Nc2ncccc2C#N)cc1 | 1.1% |
| CCNc1nc(NCC)nc(OCCOC(=O)COc2ccc(Cl)cc2Cl)n1 | -2.4% |
| CC1=NC(=O)C(N=Nc2ccccc2)N1c1ccccc1 (configuration not stated) | -2.8% |
| COc1cc(OC)cc(C(=O)Nc2nc3ccccc3[nH]2)c1 | -1% |
| CN(C)c1ccc(-c2nnc(-c3ccc(S(=O)(=O)C(F)F)cc3)o2)cc1 | -2% |
| N/C(=N\OC(=O)c1cccc(Br)c1)c1ccc(Br)cc1 | 57.6% (active) |
| Cc1cc(C)c(S(=O)(=O)NCc2cn3c(C)csc3n2)c(C)c1 | -4.5% |
| N/C(=N\OC(=O)c1ccc(Cl)cc1Cl)c1ccc(Cl)cc1 | 5.2% |
| CSCC[C@H](NC(=O)NCCC1=CCCCC1)C(=O)O | 1.1% |
| CC(C(=O)O)N1C(=O)CSc2ncccc21 (configuration not stated) | 2.4% |

| Compound | inhibition |
| --- | --- |
| COC(=O)c1ccc(CSc2nc3ccccc3c(=O)n2-c2ccccc2)o1 | -0.9% |
| CC(=O)N1CCN(S(=O)(=O)c2cccc(C(=O)NC3CCCc4ccccc43)c2)CC1 (configuration not stated) | 0% |
| O=C1c2ccccc2-c2c1nc1c([n+]2[O-])CCCC1 | -5.1% |
| CC(=O)c1ccc(NC(=O)Nc2ccc(NS(=O)(=O)c3ccc(C)cc3)cc2)cc1 | -2.9% |
| N#CC1=C(N)N(c2ccc(Oc3ccccc3)cc2)C(=O)C1 | 1.8% |
| OCCN=c1cc(-c2ccccc2)oc2ccc(Cl)cc12 | 3.5% |
| CSc1nc(-c2ccc(Cl)cc2)nn1C(=O)c1ccco1 | 7% |
| CC(=O)COc1ncn(-c2ccccc2)n1 | 0.2% |
| Cc1ccc(-c2nc(N)c3c(-c4ccc(C)cc4)nn(C(C)(C)C)c3n2)cc1 | 0% |
| Fc1ccc(C2=Nn3c(Cc4ccccc4F)nnc3SC2)cc1 | 1.3% |
| CN(C)c1nc(SCc2ccccc2Cl)nc2c1CCCC2 | -0.7% |
| CCOc1ccc(CN(CCO)CCO)cc1[N+](=O)[O-] | -2.2% |
| NC(=S)N/N=C/c1ccc(-c2cccc([N+](=O)[O-])c2)o1 | 1.9% |
| Cc1cc2c(cc1C)NC(c1nc3ccccc3[nH]1)C1=C(CC(C)(C)CC1=O)N2 (configuration not stated) | -3.1% |
| COCCCn1c(-c2ccccc2Cl)n[nH]c1=S | 4.6% |
| Cn1c(CN2CCCC2)nc2cc(NS(=O)(=O)c3ccc(Cl)cc3)ccc21 | -3.8% |
| Cc1ccc(C(=O)Cn2cnc3ccccc3c2=O)cc1C | 6.9% |
| COC(=O)CN1C(=O)CSc2ncccc21 | 0.6% |
| C=CCn1c(-c2ccco2)n[nH]c1=S | -0.5% |
| COc1ccccc1NC(=O)CC1COc2ccccc2O1 (configuration not stated) | -0.3% |
| O=C(CSc1nnc(CNc2ccc(F)cc2)n1-c1ccccc1)N1CCOCC1 | -4.6% |
| COC(=O)CN1C(=O)C(O)(CC(=O)c2ccc(C)o2)c2ccccc21 (configuration not stated) | -1.9% |
| O=C(COC(=O)c1ccccc1)NCc1ccco1 | -0.5% |
| CC1(C)Cc2c(C#N)c(SCc3ccccc3)nc(N3CCOCC3)c2CO1 | 1.1% |
| COc1ccc(S(=O)(=O)N(C)CC(=O)Nc2ccccc2C(F)(F)F)cc1OC | -1.6% |

| Compound | inhibition |
| --- | --- |
| Cc1ccc(NC(=O)/C(=C\C=C\c2ccccc2)NC(=O)c2ccccc2)cc1 | -0.3% |
| COc1ccc(CCNC(=O)c2ccccc2NC(=O)c2ccco2)cc1OC | -1.7% |
| CC(=O)c1ccc(N2CCN(CCC#N)CC2)c(F)c1 | 8.2% |
| O=C(Oc1ccccc1)N1CCN(c2ccc(F)cc2)CC1 | 6.6% |
| Cc1ccc(S(=O)(=O)N2CCN(C(=O)c3cc4c(C)nn(-c5ccccc5C)c4s3)CC2)cc1 | -1.8% |
| Cc1snc(S(=O)(=O)/C(C#N)=N/Nc2cccc(C(F)(F)F)c2)c1C#N | 5.6% |
| Cc1nc(NCc2ccco2)c2oc3ccccc3c2n1 | -2.5% |
| O=c1[nH]c2c(s1)C(c1ccccc1)C1C3CCC(C3)C1S2 (configuration not stated) | 0.8% |
| Cc1cccc(CC(Cc2nc3ccccc3[nH]2)c2nc3ccccc3[nH]2)c1 (configuration not stated) | 94.4% (active) |
| O=C1CCCCC1C(Nc1ccc(Cl)cc1)c1ccccc1 (configuration not stated) | 1.3% |
| CCOC1(OCC)N=C(N)C2(C#N)C(c3cccc(C)c3)C12C#N (configuration not stated) | -0.4% |
| O=C(COc1ccccc1O)N1CCN(C(=O)c2ccco2)CC1 | 0.9% |
| O=C(c1ccc(F)cc1)c1ccc(N2CCCC2)cc1 | -4.5% |
| COCCCNC(=O)C1CCC(=O)N1Cc1ccccc1Cl (configuration not stated) | 0.7% |
| FC(F)(F)c1cccc(NC(=S)N2CCN(c3cccc(C(F)(F)F)c3)CC2)c1 | -4.7% |
| CCN(CC)C(=O)CSc1nc2ccccc2c(=O)[nH]1 | 0.4% |
| Cn1cnnc1Sc1cc(N2CCN(S(=O)(=O)c3ccc(Cl)c(Cl)c3)CC2)ccc1[N+](=O)[O-] | 0.3% |
| CCCCOCCCNC(=O)N[C@H](C(=O)OC)C(C)C | -2.9% |
| CCCCN(CCCC)C(=S)N/N=C/c1c(C)[nH]n(-c2ccccc2)c1=O | -0.4% |
| Cc1ccc(NC(=O)c2cc(S(=O)(=O)Nc3ccc(C)cc3)cs2)cc1 | 0.6% |
| Cn1c(-c2ccccc2Br)n[nH]c1=S | 89.2% (active) |
| CCOc1c(Cl)cc(C(=O)Nc2ccccc2-c2ccccc2)cc1Cl | -0.6% |
| CC1CCCN(C(=O)C2CCN(CC3CC=CCC3)CC2)C1 (configuration not stated) | -1.1% |
| COC(=O)c1cc(NC(=O)CN(c2ccc3c(c2)OCO3)S(C)(=O)=O)ccc1Cl | 1.7% |
| Cc1ccccc1C1CC(c2ccccc2OC(F)F)Nc2ncnn21 (configuration not stated) | -2.3% |

| Compound | inhibition |
| --- | --- |
| CCCCSC(=S)N(C)C1CCS(=O)(=O)C1 (configuration not stated) | -0.4% |
| CCOc1ccccc1N1CC(C(=O)Nc2nccs2)CC1=O (configuration not stated) | -1.1% |
| CCC(C)N=CC1=C(O)CC(c2ccccc2)CC1=O (configuration not stated) | -2.1% |
| COCCNc1nc2ccccc2nc1NS(=O)(=O)c1ccc(C)cc1C | 2.3% |
| O=C(O)CCCCCNC(=O)Nc1ccc2c(c1)OCCO2 | -3.4% |
| Cc1ccc(C(=O)C2(C)C3c4cc(Br)ccc4OC(=O)C32C(=O)c2ccco2)cc1 (configuration not stated) | 93.2% (active) |
| S=c1[nH]nc(-c2ccccc2Cl)n1CC1CCCO1 (configuration not stated) | -1.9% |
| COC(=O)c1ccc(CN2CCN(Cc3ccc(C(=O)OC)o3)CC2)o1 | 2.2% |
| COCCN1CN(S(=O)(=O)c2ccc(Cl)cc2)c2nc3ccccc3nc21 | -1.9% |
| Cc1cc(NC(=O)c2cccc3ccccc23)cc(C)c1OCC(=O)N1CCOCC1 | -2.8% |
| Cc1cccc(N2CCN(CC(=O)Nc3ccc(-n4cnnn4)cc3)CC2)c1C | -0.6% |
| CCn1c(-c2ccccc2)c[nH]c1=S | -1.3% |
| O=C(NCC1CCCO1)/C(=C\c1ccco1)NC(=O)c1ccccc1 (configuration not stated) | -2.2% |
| O=C(c1ccc(S(=O)(=O)N2CCCCCC2)cc1)N1CCC(CN2C(=O)c3cccc4cccc(c34)C2=O)CC1 | 0.6% |
| COC(=O)c1ccc(N2C(=O)CC(SCCN)C2=O)cc1 (configuration not stated) | -1.8% |
| CN1CCN(c2nc(-c3ccccc3)nc3c2oc2ccccc23)CC1 | 1.5% |
| O=c1cc(N2CCc3ccccc3C2)[nH]c(=O)n1C1CCCCC1 | 8.4% |
| CC12Cc3ccc4ccccc4c3C=C1C[N+](C)(C)C2 (configuration not stated) | -0.3% |
| CCOC(=O)c1ccc(N2C(=O)CC(C3CCCO3)C2=O)cc1 (configuration not stated) | 3.6% |
| CCS(=O)(=O)N1CCCC(C(=O)NC2CCCCC2C)C1 (configuration not stated) | 0.3% |
| c1nnnn1C12CC3CC(CC(C3)C1)C2 | 3.1% |
| Cc1ccc2c(c1Br)/C(=N/N1C(=O)c3ccccc3C1=O)C(=O)N2 | -3.6% |
